Measurements published in PubChem BioAssay (Tox21).
Inconclusive results are not listed. Activity calls are given as the source filed them. Unless noted, calls come from the whole dose curve; as a rule, active = well fitted curve in the direction sought with a large enough effect in the repeat runs; inconclusive = weak or mixed curves; inactive = no such curve, though single readings can be large; an effect the other way counts as inactive or inconclusive.

Key:
[1] = qHTS assay to identify small molecule agonists of the vitamin D receptor (VDR) signaling pathway - cell viability counter screen (AID 743224); note: series mostly up to about 63 µM; nearly all actives have a fitted effect of over 50% in size
In short: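 Counter screen for cytotoxicity: VDR-bla cells at 2,000 cells/well, 16 h compound exposure, then CellTiter-Glo luminescence after the beta-lactamase measurement.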

[2] = qHTS assay to identify small molecule antagonists of the vitamin D receptor (VDR) signaling pathway - cell viability counter screen (AID 743225); note: nearly all actives have a fitted effect of over 50% in size
In short: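 VDR-bla HEK 293T cells, 4 h pre-incubation at 37C, then compound plus 1-alpha,25-dihydroxyvitamin D3 (3 nM final) for 16 h. After the beta-lactamase FRET read, CellTiter-Glo was added to the same wells; luminescence after 30 min at room temperature.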

[3] = qHTS assay to identify small molecule agonists of the NFkB signaling pathway (AID 1159509; active = well fitted curve in the direction sought with a large enough effect in the signal ratio in the repeat runs, not every such curve was filed as active; the % refers to the signal ratio; note: series mostly up to about 61 µM)
In short: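 Agonist activity was read as beta-lactamase-driven FRET change (460 and 530 nm emission, 405 nm excitation) following 1.5 hr substrate loading at room temperature. Beforehand, ME-180 NFkB-bla reporter cells were treated with compounds for 5 hr at 37 C.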

[4] = qHTS assay to identify small molecule agonists of the NFkB signaling pathway - cell viability counter screen (AID 1159515; calls by dose curve; note: series mostly up to about 61 µM; nearly all actives have a fitted effect of over 55% in size)
In short: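 Counter screen run alongside the NFkB-bla agonist assay: ME-180 reporter cells exposed to compounds for 5 hr, then lysed with CellTiter-Glo in the same wells. Luminescence, read after 30 min, reflects viable cells.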

[5] = qHTS assay to identify small molecule agonists of the endoplasmic reticulum stress response signaling pathway (AID 1159516; active = well fitted activation curve with a large enough effect in the signal ratio in the repeat runs, not every such curve was filed as active; the % refers to the signal ratio)
In short: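 For this screen, HeLa cells stably carrying beta-lactamase under the ER stress response element received test compounds, positive controls or DMSO for 5 hr at 37 C; B/G FRET substrate was then added and dual-wavelength emission recorded.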

[6] = qHTS assay to identify small molecule agonists of the endoplasmic reticulum stress response signaling pathway - cell viability counter screen (AID 1159517; calls by dose curve; note: series mostly up to about 61 µM; nearly all actives have a fitted effect of over 50% in size)
In short: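 In parallel with the ESRE reporter read, cytotoxicity was scored by CellTiter-Glo luminescence (30 min, room temperature) on HeLa ESRE-bla cells dosed for 5 hr.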

[7] = qHTS assay to identify small molecule antagonists of the retinoid-related orphan receptor gamma (ROR-gamma) signaling pathway - cell viability counter screen (AID 1159520); note: nearly all actives have a fitted effect of over 50% in size
In short: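 Tet-on ROR gamma CHO cells were given compounds for 2 hr, then doxycycline hyclate at 1 uM final, and incubated 16 hr at 37 C. Viability was measured as ATP content by CellTiter-Glo luminescence.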

[8] = target: Nuclear receptor ROR-gamma (Homo sapiens) (UniProt P51449); assay: qHTS assay to identify small molecule antagonists of the retinoid-related orphan receptor gamma (ROR-gamma) signaling pathway (AID 1159521)
In short: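 Tet-on RORγ CHO cells carrying a ROR response element–luciferase reporter were pretreated with compounds for 2 h, then induced with 1 uM (final) doxycycline hyclate for 16 h at 37 C. Antagonism was read as decreased ONE-Glo luminescence.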

[9] = qHTS assay to identify small molecule agonists of the AP-1 signaling pathway - cell viability counter screen (AID 1159525; calls by dose curve; note: nearly all actives have a fitted effect of over 55% in size)
In short: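 Same-well cytotoxicity counter screen of the Tox21 10K library in ME-180 cells. The readout is ATP-dependent luminescence after 5 h compound treatment. Data are normalised to DMSO and tetra n-octyl ammonium bromide controls.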

[10] = qHTS assay to identify small molecule agonists of the AP-1 signaling pathway (AID 1159526; calls by dose curve)
[11] = qHTS assay to identify small molecule agonists of the RXR signaling pathway - cell viability counter screen (AID 1159529); note: nearly all actives have a fitted effect of over 50% in size; note: potency is the fitted concentration of half-maximal effect
In short: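 RXR-alpha-UAS-bla HEK 293T cells in medium with 2% charcoal-stripped FBS were preincubated 5 hr, then exposed to compounds for 16 hr at 37 C. Viability was read as CellTiter-Glo luminescence after 30 min at room temperature.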

[12] = qHTS assay to identify small molecule antagonists of the retinoid acid receptor (RAR) signaling pathway - cell viability counter screen (AID 1159551); note: nearly all actives have a fitted effect of over 35% in size
In short: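 Measured by luminescent ATP detection, viability reflects C3RL4 cells treated 6 h at 37 C with test chemicals in the presence of 1 uM (final) retinol.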

[13] = qHTS assay to identify small molecule antagonists of the retinoic acid receptor (RAR) signaling pathway (AID 1159552; note: nearly all actives have a fitted effect of over 50% in size)
In short: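 RARE-luc C3RL4 cells; cpds + 1 uM (final) retinol, 6 hr, 37 C/5% CO2; luciferase reagent, 30 min RT, luminescence readout. Inhibitors of retinol-driven signal scored.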

[14] = qHTS assay to identify small molecule agonists of the retinoic acid receptor (RAR) signaling pathway (AID 1159553); note: potency is the fitted concentration of half-maximal effect
In short: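 6 hr compound exposure (DMSO vehicle) of overnight-plated C3RL4 RARE-luc cells at 37 C; luminescence quantified after 30 min RT with luciferase reagent.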

[15] = qHTS assay to identify small molecule antagonists of the estrogen related receptor (ERR) signaling pathway - cell viability counter screen (AID 1224818); note: series mostly up to about 46 µM
In short: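 Compounds dissolved in DMSO were applied to ERR cells seeded at 2,000 per well 6 h earlier. Cell viability followed 17.5 h later via 30-min CellTiter-Fluor fluorescence.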

[16] = qHTS assay to identify small molecule antagonists of the estrogen related receptor (ERR) signaling pathway (AID 1224819; note: nearly all actives have a fitted effect of over 50% in size; note: potency is the fitted concentration of half-maximal effect)
In short: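 Compounds dissolved in DMSO were pin-transferred onto ERR cells that had been plated 6 h earlier, and cells were then incubated 18 h at 37 C; signal was luciferase luminescence via One-Glo.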

[17] = test system: estrogen-related receptor alpha (ERRalpha) with PGC-1alpha coactivator, human; assay: qHTS assay to identify small molecule antagonists of the estrogen related receptor signaling pathway with the pleiotropic PPARgamma coactivator (PGC) (AID 1224821; calls by dose curve)
In short: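 Luminescence from One-Glo luciferase reagent (30 min, room temperature) measured after 18 h compound treatment at 37 °C. Cells carry the PGC/ERR reporter and were seeded 6 h prior to dosing.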

[18] = qHTS assay to identify small molecule antagonists of the estrogen related receptor signaling pathway with the pleiotropic PPARgamma coactivator (PGC) cell viability counter screen (AID 1224822; note: series mostly up to about 46 µM)
In short: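 Counter screen for cell viability: PGC/ERR cells, 6 h pre-incubation after plating, 17.5 h compound exposure at 37 C, fluorescence from CellTiter-Fluor after 30 min.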

[19] = qHTS assay to identify small molecule agonists of the estrogen related receptor (ERR) signaling pathway (AID 1224820)
In short: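 After 6 h plating (2,000 cells/well) and 18 h compound treatment at 37 C, ERR cells were lysed with One-Glo and luminescence read after 30 min at room temperature.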

[20] = target: Retinoic acid receptor RXR-alpha (Homo sapiens) (UniProt P19793); assay: qHTS assay to identify small molecule agonists of the RXR signaling pathway (AID 1159527; calls by dose curve; note: nearly all actives have a fitted effect of over 35% in size)
In short: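 GeneBLAzer RXR-alpha-UAS-bla HEK 293T cells in medium with 2% charcoal-stripped FBS, pre-incubated 5 hr at 37 C, then exposed to compounds 16 hr. Beta-lactamase reporter read by FRET substrate, 2 hr room temperature, 460/530 nm emission.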

Measured: Potency

Retinoic acid receptor RXR-alpha (Homo sapiens), sequence (P19793 whole entry, looked up): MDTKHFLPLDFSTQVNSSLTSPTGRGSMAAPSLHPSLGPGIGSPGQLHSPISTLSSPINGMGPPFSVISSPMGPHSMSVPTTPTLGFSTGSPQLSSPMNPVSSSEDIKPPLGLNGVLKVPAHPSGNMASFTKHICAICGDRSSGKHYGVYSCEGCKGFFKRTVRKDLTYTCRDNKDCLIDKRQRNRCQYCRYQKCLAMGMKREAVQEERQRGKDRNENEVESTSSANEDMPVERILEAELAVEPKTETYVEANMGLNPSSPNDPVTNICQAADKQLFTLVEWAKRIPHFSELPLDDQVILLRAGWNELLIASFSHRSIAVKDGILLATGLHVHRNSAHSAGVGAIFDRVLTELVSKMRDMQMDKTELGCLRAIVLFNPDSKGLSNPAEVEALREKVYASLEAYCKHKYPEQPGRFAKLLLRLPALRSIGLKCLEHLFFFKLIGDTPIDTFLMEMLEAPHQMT

CCCCCCCCCCCC(=O)OCC
not listed: [15] | [16] | [17] | [18] | [19] | [20]
inactive: all other assays above

CCCCCCCCCCCCSCCOCCO
not listed: [15] | [16] | [17] | [18] | [19] | [20]
inactive: all other assays above

O=C(Nc1ccccc1)c1cc([N+](=O)[O-])ccc1Cl
inactive: [15] | [16] | [17] | [18]

CC(C)(C(=O)O)c1ccc(C(O)CCCN2CCC(C(O)(c3ccccc3)c3ccccc3)CC2)cc1 (centres undefined)
inactive: [15] | [18]

CC1=C(C)C(=O)C(CCCCC#CCCCC#CCO)=C(C)C1=O
active: [16] 12.8 µM
inactive: [19] | [17]

CCOc1ccc(NC(C)=O)cc1N
not listed: [11] | [14] | [15] | [16] | [17] | [18] | [19] | [20]
inactive: all other assays above

COc1ccnc2c1CCCCC2S(=O)c1nc2ccccc2[nH]1 (centres undefined)
not listed: [11] | [14] | [15] | [16] | [17] | [18] | [19] | [20]
inactive: all other assays above

O=C(C1CCCCC1)N1CC(=O)N2CCCc3ccccc3C2C1 (centres undefined)
not listed: [8] | [15] | [16] | [17] | [18] | [19] | [20]
inactive: all other assays above

COc1cccc([C@H](O)C2CCN(CCc3ccc(F)cc3)CC2)c1OC
not listed: [11] | [15] | [16] | [17] | [18] | [19] | [20]
inactive: all other assays above

c1ccc(CCNc2nc(-c3ccccc3)cs2)cc1
active: [14] 2.11 µM
not listed: [10] | [15] | [16] | [17] | [18] | [19]
inactive: all other assays above

O=C(O)c1cccc(C(=O)O)c1C(=O)O
active: [11] 24.8 µM
not listed: [8] | [15] | [16] | [17] | [18] | [19] | [20]
inactive: all other assays above

CC(CC(C#N)(c1ccccc1)C(C)C)N(C)C (centres undefined)
not listed: [10] | [15] | [16] | [17] | [18] | [19]
inactive: all other assays above

Clc1cc(Cl)c2c(c1)N=C1CCCCCN1C2
not listed: [11] | [14] | [15] | [16] | [17] | [18] | [19] | [20]
inactive: all other assays above

CC1(COc2ccc(CC3SC(=O)NC3=O)cc2)CCCCC1 (centres undefined)
inactive: [1] | [2] | [3] | [4] | [5] | [6] | [7] | [8] | [9] | [10] | [12]

CCCc1ccc(OC)cc1
not listed: [11] | [15] | [16] | [17] | [18] | [19] | [20]
inactive: all other assays above

C/C=C1\[C@H]2C=C(C)C[C@]1(N)c1ccc(=O)[nH]c1C2
not listed: [11] | [15] | [16] | [17] | [18] | [19] | [20]
inactive: all other assays above

CC(C)(C)c1cc(C=O)cc(C(C)(C)C)c1O
inactive: [1] | [2] | [3] | [4] | [5] | [6] | [7] | [8] | [9] | [10] | [12]

CC(COc1ccccc1)NC(C)C(O)c1ccc(O)cc1 (centres undefined)
not listed: [1] | [10] | [15] | [16] | [17] | [18] | [19]
inactive: all other assays above

CC(C)(C)NCC(O)COc1ccc(NC(=O)NC2CCCCC2)cc1 (centres undefined)
not listed: [11] | [14] | [15] | [16] | [17] | [18] | [19] | [20]
inactive: all other assays above

C=C[Si](OCC)(OCC)OCC
inactive: [1] | [3] | [4] | [5] | [6] | [7] | [8] | [9] | [10] | [12]

O=Cc1ccc([N+](=O)[O-])cc1
active: [14] 19.4 µM
not listed: [10] | [15] | [16] | [17] | [18] | [19]
inactive: all other assays above

CCCCCCCCOCCCN
not listed: [1] | [2] | [10] | [15] | [16] | [17] | [18] | [19]
inactive: all other assays above
